This is part of a sample that, as a whole, favours compounds with a hit. Of some 83,000 tested, about 20% had one in any assay.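 48-hour exposure, single concentration, 96-well plates; percent growth endpoint where 0 means no net growth. Active: below 10.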 Values without a mark were called inactive. Calls of active or inactive are those of the source.

Common to all, as to assay: NCI-60 one-dose screen, 48 h (100 = growth as untreated, 0 = no growth, -100 = all killed)
Common to all, as to settings: 10 µM unless noted

Experiment [1] deals with NCI-H23 lung.
For experiment [2], the system named is NCI-H226 lung.
The test system of experiment [3] is NCI-H322M lung.
Experiment [4] relates to HOP-62 NSCLC.
In experiment [5] the test system is NCI-H460 lung.
In experiment [6] the test system is HOP-92 NSCLC.
Experiment [7] relates to NCI-H522 lung.
Experiment [8] concerns A549/ATCC NSCLC.
The test system of experiment [9] is 786-0 renal.
The subject of experiment [10] is COLO 205 colon.
Experiment [11] relates to DU-145 prostate.
For experiment [12], the system named is K-562 leukemia.
The subject of experiment [13] is MALME-3M melanoma.
Experiment [14] relates to MDA-MB-231 breast.
In experiment [15] the test system is RXF 393 renal.
The subject of experiment [16] is SF-268 CNS.
Experiment [17] relates to SF-295 CNS.
For experiment [18], the system named is SF-539 CNS.
The test system of experiment [19] is UACC-257 melanoma.
Experiment [20] deals with M14 melanoma.

Consider `CCOC(=O)Nc1ccc(C(=O)/C=C/c2ccccc2)cc1`, for which the growth is 95% in experiment [1]; 79.2% in [2]; 100% in experiment [3]; 90.2% in experiment [4]; 91.3% in [5]; 70.2% in experiment [6]. In addition, the growth in experiment [7] was 106%; in [8], 54.4%; in experiment [9], 87.1%; in experiment [10], 127%; in experiment [11] it was 86.4%; in [12], 24.2%. The growth in experiment [13] is 103%; in experiment [14] it was 95.9%; in experiment [15] it was 36.8%; in [16], 93.8%; in experiment [17], 106%; in experiment [18], 67.9%. Moreover, the growth in experiment [19] was 115%; in experiment [20], 79.2%.
Consider `CCOC(=O)c1cn2ncnc(Oc3ccc(NC(=O)NCCN4CCN(C)CC4)c(Cl)c3)c2c1C`, for which the growth in experiment [1] was 67.8%; in experiment [2] it was 82.3%; in experiment [3], 93%; in [4], 87.9%; in experiment [5] it was 99.4%; in [6], 31.6%. In addition, the growth in experiment [7] was 66.6%; in [8], 88.6%; in experiment [9], 81.8%; in experiment [10] it was 76.8%; in experiment [11] it was 81.2%; in experiment [12] it was 10.9%. Also, the growth in experiment [13] was 28.3%; in experiment [14], 72%; in experiment [15] it was 35.8%; in experiment [16], 81.4%; in [17], 94.8%; in [18], 78.5%. The growth in [19] is -15.9% (active); in [20], -23.7% (active).
On to `O=c1[nH]c2c(ccc3cnccc32)c2c1CCC2`, for which the growth in [1] was -64.6% (active); in experiment [2], -6.54% (active); in [3], -11.7% (active); in [4] it was -3.9% (active); in experiment [5], -4.19% (active); in experiment [6], -17.1% (active). Also, the growth in [7] is -33.6% (active); in [8], 14.9%; in [9], 12.6%; in [10], -77.4% (active); in [11], -9.29% (active); in experiment [12], 14.6%. For the same compound, the growth in experiment [13] was -59.2% (active); in experiment [14], 2.78% (active); in [15], -53.8% (active); in experiment [16] it was -17.7% (active); in experiment [17], -47.2% (active); in [18], -59.7% (active). Besides, the growth in experiment [19] is 6.08% (active); in [20], -77% (active).
As to `Cc1cc(Cl)ccc1NS(=O)(=O)c1ccc(-c2cnc(C3CC3)o2)cc1`, the growth in experiment [1] was 31.1%; in experiment [2], 27.7%; in experiment [3] it was 50.7%; in experiment [4], 48.5%; in experiment [5], 12.2%; in experiment [6], 58.3%. The growth in experiment [7] is 13.5%; in [8] it was 28.4%; in [9] it was 28.6%; in [10] it was -11% (active); in experiment [11], 21%; in experiment [12], 9.89% (active). Besides, the growth is 68% in [13]; 26.2% in experiment [14]; 16.2% in [15]; 47% in [16]; 16.9% in [17]; -19.1% (active) in [18]. The growth was 69.4% in experiment [19] and 10.2% in experiment [20].
On to `O=C(Nc1ccc(F)cc1F)c1cc(F)ccc1O`, for which the growth in experiment [1] was -6.29% (active); in experiment [2], 4.02% (active); in [3], -6.69% (active); in experiment [4], 16.4%; in [5], 7.51% (active); in [6], -29.9% (active). Moreover, the growth in experiment [7] is -6.24% (active); in experiment [8], 18%; in experiment [9], 13.3%; in [10] it was 81.1%; in experiment [11], 21.9%; in experiment [12], 9.5% (active). For the same compound, the growth in experiment [13] was -25.7% (active); in experiment [14], 10.8%; in [15], 2.57% (active); in [16], 15.8%; in experiment [17], 6.99% (active); in [18] it was 17.1%. Further, the growth in experiment [19] is -8.33% (active); in experiment [20], 25.6%.
On to `c1ccc2c(c1)Nc1ccncc1S2`, for which the growth was 99.5% in experiment [1]; 84% in experiment [2]; 114% in [3]; 98.2% in experiment [4]; 100% in experiment [5]; 97.9% in experiment [6]. Moreover, the growth in experiment [7] is 92.5%; in experiment [8], 100%; in experiment [9], 109%; in [10] it was 130%; in experiment [11], 118%; in experiment [12], 112%. In addition, the growth was 111% in experiment [13]; 87.8% in experiment [14]; 4.28% (active) in experiment [15]; 99.3% in experiment [16]; 101% in [17]; 84.4% in experiment [18]. Besides, the growth in [19] is 108%; in [20], 95.1%.
In the case of `O=C(O)C(c1ccccc1)N1C(=O)CSC1=S` (stereo not given), the growth is 106% in [1]; 95.8% in experiment [2]; 97.9% in [3]; 99.5% in experiment [4]; 107% in experiment [5]; 111% in experiment [6]. The growth is 88.2% in [7]; 92% in experiment [8]; 102% in experiment [9]; 108% in experiment [10]; 107% in [11]; 103% in experiment [12]. The growth in experiment [13] was 107%; in experiment [14] it was 108%; in experiment [15], 108%; in experiment [16], 94.4%; in experiment [17] it was 104%; in experiment [18] it was 100%. Also, the values for the growth in experiment [19] and in experiment [20] were 101% and 100%, respectively.
For the compound `NS(=O)(=O)c1ccc(-n2nc(-c3ccc(Cl)cc3)c3ccccc3c2=O)cc1`, the growth is 101% in experiment [1]; 96.1% in experiment [2]; 148% in experiment [3]; 92.6% in [4]; 96.3% in [5]; 80.9% in experiment [6]. The growth in [7] is 87.4%; in experiment [8], 87.5%; in [9], 92.7%; in experiment [10], 111%; in [11], 111%; in experiment [12], 84.2%. Besides, the growth in experiment [13] is 182%; in [14], 87.9%; in experiment [15], 98.8%; in experiment [16], 98.1%; in [17] it was 97.3%; in [18], 89.4%. Besides, the growth in experiment [19] was 116%; in experiment [20] it was 103%.

The values are drawn from PubChem BioAssay (NCI).
